PLK1 PBD inh = inhibitors of human PLK1 polo-box domain binding | Plk1 PBD binding of FITC phosphopeptide, fluorescence polarization | Potency, µM, actives largely listed as inhibitors | 2.8% of 360,000 active; further: series mostly up to about 57 µM; nearly all actives have a fitted effect of over 65% in size
Sfp inh = blocks B. subtilis Sfp PPTase activity; AID 1490; Biochemical Sfp PPTase activity, qHTS; Potency, µM, usual class: inhibitors; 3.5% of 310,000 active;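 further: the enzyme is Sfp with the accession as filed and its product quenches rhodamine fluorescence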
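After 15 min at room temperature with compound, 15 nM Sfp received 5 uM rhodamine-CoA plus 12.5 uM BHQ-2-ybbR (50 mM Hepes pH 7.6, 10 mM MgCl2). Rate came from the fluorescence difference over 30 min, ex 525/em 598 nm.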
12-LOX inh = inhibitors of human 12S-lipoxygenase ALOX12; P18054; purified 12hLO, xylenol orange hydroperoxide absorbance; Potency, µM (series often up to 108 µM), usual class: inhibitors; 1.1% of 580,000 active
Target sequence (P18054 whole entry, looked up): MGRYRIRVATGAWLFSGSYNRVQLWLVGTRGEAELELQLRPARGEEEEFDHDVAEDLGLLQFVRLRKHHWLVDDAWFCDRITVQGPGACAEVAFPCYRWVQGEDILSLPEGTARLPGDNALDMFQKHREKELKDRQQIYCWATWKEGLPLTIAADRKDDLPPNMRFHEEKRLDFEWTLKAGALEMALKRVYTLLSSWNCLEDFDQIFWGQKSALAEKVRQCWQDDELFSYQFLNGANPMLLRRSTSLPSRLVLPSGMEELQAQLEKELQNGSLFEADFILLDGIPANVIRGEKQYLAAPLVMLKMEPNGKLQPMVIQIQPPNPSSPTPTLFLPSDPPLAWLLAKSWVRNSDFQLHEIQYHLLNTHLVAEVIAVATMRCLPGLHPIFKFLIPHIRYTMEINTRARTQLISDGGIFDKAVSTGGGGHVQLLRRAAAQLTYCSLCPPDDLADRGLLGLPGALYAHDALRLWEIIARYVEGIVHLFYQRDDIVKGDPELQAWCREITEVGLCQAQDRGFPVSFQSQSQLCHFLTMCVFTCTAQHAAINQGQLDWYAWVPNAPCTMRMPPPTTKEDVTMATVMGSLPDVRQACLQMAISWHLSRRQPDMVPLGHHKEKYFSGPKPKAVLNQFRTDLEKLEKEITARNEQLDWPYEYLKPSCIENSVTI
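Purified human 12hLO (150 nM final) in 25 mM Hepes, 0.01% Triton X-100, pH 7.0 was preincubated 15 min at room temperature with compound. Then 40 uM arachidonic acid was added, 30 min. Hydroperoxide was read by Fe-XO absorbance ratio 573/405 nm.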
VDR inhibitor = vitamin D3 receptor (human) inhibition. 0.93% of 400,000 active. VDR-SRC2-3 peptide fluorescence polarization, 2 h. P11473. Potency, µM, hits mostly inhibitors
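Fluorescence polarization assay of small-molecule disruption of VDR binding to coregulator peptide SRC2-3. Compounds and controls pin-transferred, then read after 2 h incubation at ambient room temperature.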
Numbers stand for hits; n = inactive; u = inconclusive; x = no result given; ! = not confirmed by another sample. Compounds with a hit are over-represented: about 4.2% of the library has one in this group of screens. The call rests on the fitted dose curve; in most records, active means well fitted curve in the direction sought with a large enough effect; inconclusive means small, poorly fitted or top-dose-only effect, or another doubt; inactive means no such curve, though single readings can be large; an effect the other way counts as inactive or inconclusive.

SMILES | PLK1 PBD inh | Sfp inh | 12-LOX inh | VDR inhibitor
COc1ccc(Br)cc1/C=C/C(=O)O | x | x | n | x
Cc1cc(S(=O)(=O)c2ccc(Cl)cc2)nc(S(=O)(=O)c2ccc(Cl)cc2)c1C#N | 2.7µM | x | u | x
O=C(O)c1ccc(-n2cc(-c3cc4ccccc4oc3=O)[nH]c2=S)cc1 | u | 3.2µM | 32µM | n
COc1ccc(-c2nc3c(Br)c(N)c(Br)cc3o2)cc1 | n | 22µM | n | n
COCc1nnc(NC(=O)c2ccc(S(=O)(=O)N3CCCc4ccccc43)cc2)o1 | n | n | n | n
O=C(Nc1ccc(NC(=O)c2ccccc2Cl)nc1)c1ccncc1 | n | n | n | n
CCOc1ccc(NC(=O)c2sc3nc4c(c(-c5ccccc5)c3c2N)C(=O)CC(C)(C)C4)cc1 | x | x | n | n
Cc1ccc(S(=O)(=O)NC(=O)NN2CC3CCCC3C2)cc1 (stereo not given) | n | u | 3.06µM! | n
N#CC1(NC(=O)Cn2c(=O)c3c(ncn3Cc3ccco3)n(Cc3ccccc3)c2=O)CCCC1 | x | x | n | x
O=C(NCc1ccc(Cl)cc1)c1cc2cccc3c2n1CCS3 | x | x | n | n
CC(=O)c1ccc(NC(=S)NCCc2ccc(Cl)cc2)cc1 | x | x | 50µM | x
CCc1nnc2n1N=C(c1ccc(Br)cc1)CS2 | n | n | n | n
Cc1cccc(/N=C/c2c(O)cc(C)oc2=O)n1 | n | n | u | n
Cc1ccc[n+](/C(C(=S)NCc2ccco2)=C(/[O-])c2ccccc2Cl)c1 | n | 44.7µM | n | n
CS(=O)(=O)c1ccc2nc(N)sc2c1 | n | n | n | n
O=S(=O)(c1cccc(C(F)(F)F)c1)N1CCC(c2cc(-c3cccc4ccccc34)n[nH]2)CC1 | 19µM | n | n | u
COc1ccc(CCNC(=S)Nc2ccc(OC)cc2)cc1 | 21µM | n | u | n
Cc1ccccc1/C=N/NC(=O)c1cccs1 | x | x | n | x
COC(=O)c1ccc2nc(-c3ccco3)c(Cc3cccc(Cl)c3)n2c1 | n | x | 16µM | x
CC1=C(C(=O)OCc2ccccc2)C(c2ccc(C(C)(C)C)cc2)NC(=O)N1CCCCCC(=O)O (stereo not given) | n | n | 25.1µM | n
Cc1nc2ccccc2n1CCc1nc2c3ccccc3nc(=S)n2[nH]1 | n | 50.1µM | u | n
CCOc1ccc(Br)cc1S(=O)(=O)Nc1ccc(C(=O)OCC(=O)Nc2ccc(C#N)cc2)cc1 | n | n | n | n
Oc1ccc(/C=N/Nc2ccc(Cl)nn2)c(O)c1O | 17µM | 10µM | u | n
O=C(CSc1nnc(SCc2ccccc2)s1)N/N=C/C=C\c1ccco1 | u | 11µM | 18µM | u
COc1ccc2nc(/C=C/c3cccc(O)c3)sc2c1 | x | x | 6.3µM | x
SMILES | PLK1 PBD inh | Sfp inh | 12-LOX inh | VDR inhibitor
C=CCNC(=O)c1sc(=S)n(-c2ccc(C(=O)OCC)cc2)c1N | 21µM | 20µM | u | u
Cc1ccccc1N=Cc1cccc(O)c1O | n | u | x | 14µM
O=C(O)[C@@H]1CSCN1 | x | 56.2µM | u | n
CC1=C(C(=O)OCc2ccccc2)C(c2ccc3ccccc3c2)NC(=O)N1CCCC(=O)O (stereo not given) | n | n | n | n
COc1ccccc1NC(=O)/C(C#N)=C/C=C/c1ccco1 | n | n | n | n
CC1CN(Cc2ccccc2)c2ccccc2NC1=S (stereo not given) | n | n | 35µM | n
COc1ccc2c(C)cc(=O)[nH]c2c1 | n | n | n | n
CCOCCCNC(=S)N1CCN(Cc2ccc3c(c2)OCO3)CC1 | n | u | u | n
c1ccc(N(c2ccccc2)c2nc(N3CCCC3)nc(-n3ccnc3)n2)cc1 | n | 45µM | n | n
C/C(=N\NC(=S)NCc1ccccc1)c1cccs1 | n | n | 40µM | n
CC(OC(=O)CC1Sc2ccccc2NC1=O)C(=O)N(C)Cc1ccccc1 (stereo not given) | 18.9µM | x | u | n
O=C(/C=C/c1ccc2c(c1)OCO2)c1cccs1 | x | 71µM | x | 20µM
CC(=O)Nc1c(-c2cc(=O)oc3ccc(C(C)C)cc23)oc2ccccc12 | x | x | n | x
Cc1ccc(-n2c(C3CCN(C(=O)c4ccc(OC(F)(F)F)cc4)CC3)n[nH]c2=O)cc1 | x | x | n | x
CCCCNC(=O)c1nn2c(C(F)(F)F)cc(-c3ccc(OC)cc3)nc2c1Br | 12µM | n | n | n
COc1cc(CNc2ccc(N3CCCCC3)cc2)ccc1OCC(=O)NC(C)(C)C | n | n | u | n
Cc1ccc(C(=O)c2sc(Nc3cccc(Cl)c3C)nc2N)cc1 | x | x | 28.2µM | x
Fc1ccc(N/N=C/c2ccc(F)c(F)c2)c(F)c1 | x | x | 7.9µM | x
O=C(O)CNC(=O)CC1S/C(=N/N=C/c2ccccc2O)NC1=O (stereo not given) | 23.8µM | n | n | u
O=c1[nH]c(=S)[nH]c2c1[C@H](CCc1cccc(Cl)c1)O[C@H](C1CC1)C2 | n | x | n | x
CCNc1sc(C(=O)c2cccs2)c(N)c1C#N | n | 45µM | u | u
O=C(O)CCC(=O)c1ccc2c(c1)OCCO2 | n | n | n | n
Cc1cccc(Oc2ccc(NC(=O)C3CC=CCC3C(=O)O)cc2)c1 (stereo not given) | n | n | n | n
Cc1ccc(-c2nc(CC(=O)NCc3ccccc3F)cs2)o1 | x | x | 11.2µM | x
COc1cc(NC(=O)C2CCN(S(=O)(=O)c3ccc(N4CCCC4=O)cc3)CC2)cc(OC)c1 | 29.9µM | n | n | n
SMILES | PLK1 PBD inh | Sfp inh | 12-LOX inh | VDR inhibitor
CSCCOC(=O)C1=C(C)NC(=O)NC1c1ccc2c(c1)OCO2 (stereo not given) | n | n | n | n
c1ccc(Nc2nc(-c3ccoc3)nc3ccccc23)cc1 | x | n | u | 28.2µM
Cc1cccc(NC(=O)CSc2nnc(Cc3cccn3C)n2-c2ccc(F)cc2)c1 | x | x | n | x
COc1ccc(C(=O)Nc2cccc(NC(=O)c3cccs3)c2)cc1OC | n | n | n | n
Cn1c(=S)[nH]c(=O)c2ncc(=O)[nH]c21 | n | 71µM | n | n
O=C(CN1C(=O)c2cccc3cccc1c23)NCc1cccnc1 | n | n | x | n
COc1ccc(NCC(=O)N/N=C2\CCc3ccccc32)cc1 | n | n | n | n
O=C(O)CNC(=O)CC1S/C(=N/N=C2\CSC(=O)N2)NC1=O (stereo not given) | n | 3.98µM | n | n
CN(C)c1ccnc(-c2ccccc2C(F)(F)F)n1 | x | n | 50.1µM | n
Cc1cc(NC(=O)c2cc(-c3ccco3)on2)nn1Cc1ccc(Cl)cc1 | n | 17.8µM | u | n
CN(C)N1C(N)=C(C#N)C(c2cccs2)C2=C1CCCC2=O (stereo not given) | 30µM | n | n | n
O=C1CCC([N+](=O)[O-])C(c2cc3c(cc2Br)OCO3)N1 (stereo not given) | n | n | n | n
O=S(=O)(Nc1ncnc2sc3c(c12)CCC3)c1ccc2ccccc2c1 | 34µM | n | u | n

Screening results (PubChem BioAssay)
